{"source": "paper PMC12864922", "about": "“TDP-43 directly inhibits mRNA accumulation in neurites through modulation of mRNA stability”", "binders": {"B1": {"name": "ENSMUSG00000061578.87|Ksr2 (ssRNA)", "RNA": "GGGAGUUCUACAGUCCGACGAUCGCUUCGAUAUCCGCAUGCUAGGGUUAAACUUGCAAACAUCUGAUUUUAGAGGUCCCAUUCCAAGAUGGAAGUCACCGGUUGCCGCUGAGCACACAAUUCUGAAGGACAGUAGGCAGUCCUGCAGGUCUUUUUUAGCACAGGGCCUCUCUGGGGACCAGUCCCUGGCCUUCACCCUUCUCCCAUUUUGUAAGAACACUGUUCUAACUCACCUCAUGCCCACGCUACCCUGGGCAACUGGAGAACACCAUAGCGUUUCAGCUGAUGUGACAUUUGGUGUGACCUCUUGCGGUCGCACUAGUGUGGAAUUCUCGGGUGUCAAGG"}, "B2": {"name": "ENSMUSG00000058297.290|Spock2|101:106 (ssRNA)", "RNA": "GGGAGUUCUACAGUCCGACGAUCGCUUCGAUAUCCGCAUGCUAAGAGAGAGAGAGAGAGAGAAAGAGAGAGAGAAUGAGAGAGAAUGAGAGAGAGAAUACCCGAGGGCCACCCUGAUGCCCAGGAAGAGUGAGGGCAGCCCCCACACACGUGGAAGAGGCUGGGCAGCUAGCUACUGGGGACCUUGUGCUGAGGCUUCCAGGACAAAGCCCCAGUCUGGCUCUCCCCCAGCCUCUCAGGGGCACUGGCUGGUCACAUCCACUGAGUAUUGAUCGGUUGGACUUUAGGGAAGAGCCUCCUCCUUCUCUUGCGGUCGCACUAGUGUGGAAUUCUCGGGUGUCAAGG"}, "B3": {"name": "ENSMUSG00000058297.295|Spock2|71:76 (ssRNA)", "RNA": "GGGAGUUCUACAGUCCGACGAUCGCUUCGAUAUCCGCAUGCUAAAUGAGAGAGAAUGAGAGAGAGAAUACCCGAGGGCCACCCUGAUGCCCAGGAAGAGUGAGGGCAGCCCCCACACACGUGGAAGAGGCUGGGCAGCUAGCUACUGGGGACCUUGUGCUGAGGCUUCCAGGACAAAGCCCCAGUCUGGCUCUCCCCCAGCCUCUCAGGGGCACUGGCUGGUCACAUCCACUGAGUAUUGAUCGGUUGGACUUUAGGGAAGAGCCUCCUCCUUCCCAUUCCUUUCUGCCACCCUGGAAUGGCCCUCUUGCGGUCGCACUAGUGUGGAAUUCUCGGGUGUCAAGG"}, "B4": {"name": "ENSMUSG00000058297.298|Spock2|53:58 (ssRNA)", "RNA": "GGGAGUUCUACAGUCCGACGAUCGCUUCGAUAUCCGCAUGCUAAGAGAAUACCCGAGGGCCACCCUGAUGCCCAGGAAGAGUGAGGGCAGCCCCCACACACGUGGAAGAGGCUGGGCAGCUAGCUACUGGGGACCUUGUGCUGAGGCUUCCAGGACAAAGCCCCAGUCUGGCUCUCCCCCAGCCUCUCAGGGGCACUGGCUGGUCACAUCCACUGAGUAUUGAUCGGUUGGACUUUAGGGAAGAGCCUCCUCCUUCCCAUUCCUUUCUGCCACCCUGGAAUGGCCACCUUAAUCGUCAUCUCCCUCUUGCGGUCGCACUAGUGUGGAAUUCUCGGGUGUCAAGG"}, "B5": {"name": "ENSMUSG00000058297.296|Spock2|65:70 (ssRNA)", "RNA": "GGGAGUUCUACAGUCCGACGAUCGCUUCGAUAUCCGCAUGCUAAGAGAAUGAGAGAGAGAAUACCCGAGGGCCACCCUGAUGCCCAGGAAGAGUGAGGGCAGCCCCCACACACGUGGAAGAGGCUGGGCAGCUAGCUACUGGGGACCUUGUGCUGAGGCUUCCAGGACAAAGCCCCAGUCUGGCUCUCCCCCAGCCUCUCAGGGGCACUGGCUGGUCACAUCCACUGAGUAUUGAUCGGUUGGACUUUAGGGAAGAGCCUCCUCCUUCCCAUUCCUUUCUGCCACCCUGGAAUGGCCACCUUACUCUUGCGGUCGCACUAGUGUGGAAUUCUCGGGUGUCAAGG"}, "B6": {"name": "ENSMUSG00000058297.293|Spock2|83:88 (ssRNA)", "RNA": "GGGAGUUCUACAGUCCGACGAUCGCUUCGAUAUCCGCAUGCUAAAAGAGAGAGAGAAUGAGAGAGAAUGAGAGAGAGAAUACCCGAGGGCCACCCUGAUGCCCAGGAAGAGUGAGGGCAGCCCCCACACACGUGGAAGAGGCUGGGCAGCUAGCUACUGGGGACCUUGUGCUGAGGCUUCCAGGACAAAGCCCCAGUCUGGCUCUCCCCCAGCCUCUCAGGGGCACUGGCUGGUCACAUCCACUGAGUAUUGAUCGGUUGGACUUUAGGGAAGAGCCUCCUCCUUCCCAUUCCUUUCUGCCACCUCUUGCGGUCGCACUAGUGUGGAAUUCUCGGGUGUCAAGG"}, "B7": {"name": "ENSMUSG00000058297.288|Spock2|113:118 (ssRNA)", "RNA": "GGGAGUUCUACAGUCCGACGAUCGCUUCGAUAUCCGCAUGCUAAGAGAGAGAGAGAGAGAGAGAGAGAGAGAGAAAGAGAGAGAGAAUGAGAGAGAAUGAGAGAGAGAAUACCCGAGGGCCACCCUGAUGCCCAGGAAGAGUGAGGGCAGCCCCCACACACGUGGAAGAGGCUGGGCAGCUAGCUACUGGGGACCUUGUGCUGAGGCUUCCAGGACAAAGCCCCAGUCUGGCUCUCCCCCAGCCUCUCAGGGGCACUGGCUGGUCACAUCCACUGAGUAUUGAUCGGUUGGACUUUAGGGAAGCUCUUGCGGUCGCACUAGUGUGGAAUUCUCGGGUGUCAAGG"}, "B8": {"name": "ENSMUSG00000058297.289|Spock2|107:112 (ssRNA)", "RNA": "GGGAGUUCUACAGUCCGACGAUCGCUUCGAUAUCCGCAUGCUAAGAGAGAGAGAGAGAGAGAGAGAGAAAGAGAGAGAGAAUGAGAGAGAAUGAGAGAGAGAAUACCCGAGGGCCACCCUGAUGCCCAGGAAGAGUGAGGGCAGCCCCCACACACGUGGAAGAGGCUGGGCAGCUAGCUACUGGGGACCUUGUGCUGAGGCUUCCAGGACAAAGCCCCAGUCUGGCUCUCCCCCAGCCUCUCAGGGGCACUGGCUGGUCACAUCCACUGAGUAUUGAUCGGUUGGACUUUAGGGAAGAGCCUCCUCUUGCGGUCGCACUAGUGUGGAAUUCUCGGGUGUCAAGG"}, "B9": {"name": "ENSMUSG00000058297.287|Spock2|119:124 (ssRNA)", "RNA": "GGGAGUUCUACAGUCCGACGAUCGCUUCGAUAUCCGCAUGCUAAGAGAGAGAGAGAGAGAGAGAGAGAGAGAGAGAGAGAAAGAGAGAGAGAAUGAGAGAGAAUGAGAGAGAGAAUACCCGAGGGCCACCCUGAUGCCCAGGAAGAGUGAGGGCAGCCCCCACACACGUGGAAGAGGCUGGGCAGCUAGCUACUGGGGACCUUGUGCUGAGGCUUCCAGGACAAAGCCCCAGUCUGGCUCUCCCCCAGCCUCUCAGGGGCACUGGCUGGUCACAUCCACUGAGUAUUGAUCGGUUGGACUUUACUCUUGCGGUCGCACUAGUGUGGAAUUCUCGGGUGUCAAGG"}}, "note": "Whole data set: some 9,900 sequences, median “r (bound/input frequency ratio)” near 0.7, cut for the highest 2% near 6.5. The sample holds the highest values, similar sequences and a random draw of the others, so the mix is not that of the screen.", "data": [{"target": "TDP-43 (Homo sapiens, UniProt Q13148 1-414)", "sequence (Q13148 whole entry)": "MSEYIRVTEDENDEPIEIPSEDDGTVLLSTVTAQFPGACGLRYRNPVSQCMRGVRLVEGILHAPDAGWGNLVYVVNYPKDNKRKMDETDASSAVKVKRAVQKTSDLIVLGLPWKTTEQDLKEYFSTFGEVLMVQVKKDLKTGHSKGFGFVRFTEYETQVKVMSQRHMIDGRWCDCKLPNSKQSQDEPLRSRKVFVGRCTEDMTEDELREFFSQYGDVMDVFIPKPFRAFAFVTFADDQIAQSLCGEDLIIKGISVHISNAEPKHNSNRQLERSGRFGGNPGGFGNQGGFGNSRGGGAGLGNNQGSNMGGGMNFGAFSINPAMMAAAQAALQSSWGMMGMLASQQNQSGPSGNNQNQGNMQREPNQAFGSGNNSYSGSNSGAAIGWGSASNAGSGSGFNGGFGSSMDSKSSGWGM", "assay": "RNA Bind-n-Seq with designed 260-mer pool; 25 mM Tris-HCl, 150 mM KCl, 3 mM MgCl2, BSA (printed 500 mg/mL), 20 units/mL SUPERase IN; pH not stated; 500 nM RNA pool, 1 h, 4 C; TDP-43 5, 50, 500 nM; high values mean tight binding", "conditions": "protein: recombinant; tags: SBP (GST cleaved off with PreScission; pGEX-GST-SBP)", "how_it_was_run": "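Streptavidin beads captured recombinant SBP-tagged TDP-43 at 5, 50 or 500 nM, and the beads were incubated for 1 h at 4 °C with 500 nM of an in vitro-transcribed pool of 260-nt 3′ UTR oligos in 25 mM Tris-HCl, 150 mM KCl, 3 mM MgCl2, BSA and SUPERase IN. After washing, bound RNA was eluted with biotin, reverse transcribed, PCR-amplified and sequenced. Binding is reported as R, the mapped-read-normalized abundance of each oligo in the bound sample divided by its abundance in the input. Two independent protein batches served as duplicates.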", "values": [{"binder": "B1", "binding signal": "0.338 R (bound/input frequency ratio)"}, {"binder": "B2", "binding signal": "8.37 R (bound/input frequency ratio)"}, {"binder": "B3", "binding signal": "3.59 R (bound/input frequency ratio)"}, {"binder": "B4", "binding signal": "2.36 R (bound/input frequency ratio)"}, {"binder": "B5", "binding signal": "4.88 R (bound/input frequency ratio)"}, {"binder": "B6", "binding signal": "3.42 R (bound/input frequency ratio)"}, {"binder": "B7", "binding signal": "7.71 R (bound/input frequency ratio)"}, {"binder": "B8", "binding signal": "7.59 R (bound/input frequency ratio)"}, {"binder": "B9", "binding signal": "7.84 R (bound/input frequency ratio)"}]}]}
